# In the supplement of paper PMC8728848:
# This excerpt belongs to a sample that is enriched for the strongest signals.
# B1: MSMEG3662-2a (Mycobacterium smegmatis), A0QYH7_MYCS2 (protein)
# chain: MGDTLTAGQKLERGGSLQSGNGAYTLTLQDDGNLVLYARDKAVWSTGTNGQDVVRAEVQTDGNFVLYTAEKPVWHTDTKGKKEVKLVLQDDRNLVLYAKDGPAWSSKTDTTEPPPPAPEPEKEAEVAPAAAEEAAPAPVAEPAPAEPAPAAPPPAPPAPRTYTVVSGDTLWAIAERFYGDGSKYQQIADASGIANPDLIHPGQVLTIP
# Assays:
# Assay in all cases: glycan array binding signal (z-score within array); higher = stronger binding
# Settings in all cases: glycan notation: IUPAC condensed, linker removed
# [1] = molecular target: GlcNAc(b1-4)GlcNAc(b1-4)GlcNAc(b1-4)GlcNAc(b1-4)GlcNAc(b1-4)GlcNAc
# Procedure, shortened: (§1)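 The binding signal is a Z-score computed within each array. Data were drawn from 3228 arrays in the Consortium for Functional Glycomics database, restricted to those with a known protein sequence. Scores were averaged over arrays of the same protein sequence at different concentrations or buffers, and over linkers, and negative values can be taken as non-binding.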
# MurNAc(b1-4)GlcNAc = molecular target: MurNAc(b1-4)GlcNAc
# Procedure, shortened: as §1
# [2] = molecular target: Neu5Ac(a2-3)Gal(b1-3)GlcNAc
# Procedure, shortened: as §1
# Neu5Ac(a2-3)Gal(b1-4)Glc = molecular target: Neu5Ac(a2-3)Gal(b1-4)Glc
# Procedure, shortened: as §1
# [3] = molecular target: Neu5Ac(a2-3)Gal(b1-4)GlcNAc(b1-3)Gal
# Procedure, shortened: as §1
# [4] = molecular target: Neu5Ac(a2-3)Gal(b1-4)GlcNAc(b1-3)Gal(b1-4)GlcNAc
# Procedure, shortened: as §1
# [5] = molecular target: Neu5Ac(a2-3)Gal(b1-4)GlcNAc(b1-6)GalNAc
# Procedure, shortened: as §1
# [6] = molecular target: Neu5Ac(a2-3)Gal(b1-4)[Fuc(a1-3)]GlcNAc
# Procedure, shortened: as §1
# [7] = molecular target: Neu5Ac(a2-3)Gal(b1-4)[Fuc(a1-3)]GlcNAc(b1-3)Gal(b1-4)[Fuc(a1-3)]GlcNAc(b1-3)Gal(b1-4)[Fuc(a1-3)]GlcNAc
# Procedure, shortened: as §1
# [8] = molecular target: Neu5Ac(a2-3)Gal(b1-4)[Fuc(a1-3)]GlcNAc(b1-3)GalNAc
# Procedure, shortened: as §1
# Neu5Ac(a2-3)GalNAc = molecular target: Neu5Ac(a2-3)GalNAc
# Procedure, shortened: as §1
# [9] = molecular target: Neu5Ac(a2-3)[Neu5Ac(a2-6)]GalNAc
# Procedure, shortened: as §1
# Neu5Ac(a2-6)Gal(b1-4)Glc = molecular target: Neu5Ac(a2-6)Gal(b1-4)Glc
# Procedure, shortened: as §1
# [10] = molecular target: Neu5Ac(a2-6)Gal(b1-4)GlcNAc(b1-2)Man(a1-3)[Neu5Ac(a2-6)Gal(b1-4)GlcNAc(b1-2)Man(a1-6)]Man(b1-4)GlcNAc(b1-4)GlcNAc
# Procedure, shortened: as §1
# [11] = molecular target: Neu5Ac(a2-6)Gal(b1-4)GlcNAc(b1-2)Man(a1-6)[Man(a1-3)]Man(b1-4)GlcNAc(b1-4)GlcNAc
# Procedure, shortened: as §1
# [12] = molecular target: Neu5Ac(a2-6)Gal(b1-4)GlcNAc(b1-3)Gal(b1-4)GlcNAc(b1-3)Gal(b1-4)GlcNAc(b1-2)Man(a1-3)[Neu5Ac(a2-6)Gal(b1-4)GlcNAc(b1-3)Gal(b1-4)GlcNAc(b1-3)Gal(b1-4)GlcNAc(b1-2)Man(a1-6)]GalNAc
# Procedure, shortened: as §1
# [13] = molecular target: Neu5Ac(a2-6)Gal(b1-4)GlcNAc(b1-3)Gal(b1-4)[Fuc(a1-3)]GlcNAc(b1-3)Gal(b1-4)[Fuc(a1-3)]GlcNAc
# Procedure, shortened: as §1
# [14] = molecular target: Neu5Ac(a2-6)GlcNAc(b1-4)GlcNAc(b1-4)GlcNAc
# Procedure, shortened: as §1
# [15] = molecular target: Neu5Ac(a2-8)Neu5Ac(a2-3)Gal(b1-3)GalNAc(b1-4)[Neu5Ac(a2-8)Neu5Ac(a2-3)]Gal(b1-4)Glc
# Procedure, shortened: as §1
# [16] = molecular target: Neu5Ac(a2-8)Neu5Ac(a2-8)Neu5Ac
# Procedure, shortened: as §1
binder,measurement,setting,value
B1,glycan array binding signal (z-score),[1],13.9
same,glycan array binding signal (z-score),MurNAc(b1-4)GlcNAc,1.49
same,glycan array binding signal (z-score),[2],-0.039
same,glycan array binding signal (z-score),Neu5Ac(a2-3)Gal(b1-4)Glc,0.572
same,glycan array binding signal (z-score),[3],-0.15
same,glycan array binding signal (z-score),[4],0.065
same,glycan array binding signal (z-score),[5],-0.234
same,glycan array binding signal (z-score),[6],-0.124
same,glycan array binding signal (z-score),[7],-0.044
same,glycan array binding signal (z-score),[8],0.43
same,glycan array binding signal (z-score),Neu5Ac(a2-3)GalNAc,-0.06
same,glycan array binding signal (z-score),[9],-0.161
same,glycan array binding signal (z-score),Neu5Ac(a2-6)Gal(b1-4)Glc,-0.068
same,glycan array binding signal (z-score),[10],-0.046
same,glycan array binding signal (z-score),[11],-0.14
same,glycan array binding signal (z-score),[12],0.293
same,glycan array binding signal (z-score),[13],-0.129
same,glycan array binding signal (z-score),[14],1.58
same,glycan array binding signal (z-score),[15],0.097
same,glycan array binding signal (z-score),[16],-0.147
